E coli growth-1: E. coli growth inhibition; OD600 absorbance (concentration not given with the values); 330,000 tested, 0.21% active; AID 1053175; Escherichia coli growth, OD600, 23 h; active compounds read low;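 active means OD600 absorbance below the run mean of sample wells minus 3.6 SD, in any replicate, cut at about 0.56 in these data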
phage Ecoli inh: E. coli growth loss with phage present; inhibition, % at 11.9 µM; 360,000 tested, 0.26% active; growth absorbance; in the data active means inhibition above about 11%
AddAB inh: less growth of phage-infected E. coli with AddAB; E. coli expressing H. pylori AddAB, absorbance growth; inhibition, % at 11.9 µM; 330,000 tested, 0.29% active; in the data active means inhibition above about 12%;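 further: 0% = vehicle wells of infected cells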
Tat export inh: inhibitors of E. coli Tat protein transport; inhibition, % at 10 µM; E. coli MC4100 TorA-mCherry Tat export, fluorescence; 340,000 tested, 0.036% active;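 active means mean replicate inhibition at least 50% and at least half of replicates individually reaching 50%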;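 further: exported cargo escapes ClpAP degradation while cytoplasmic cargo is degraded and loses fluorescence; 0% = median of neutral control wells and 100% = median of NaSCN control wells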
E coli growth-2: bacterial growth inhibition, counter-screen for AddAB inhibitors; E. coli V3065 growth, OD600 absorbance, 18 h; 330,000 tested, 0.27% active; inhibition, % at 11.9 µM; AID 449728;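 active means inhibition above the campaign's mean inhibition across all tested compounds plus 3 SD, cut at about 9.9% in these data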;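 further: uninfected addAB+ strain grown without phage in ampicillin broth; 0% = DMSO wells and 100% = ciprofloxacin 0.95 µg/ml wells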
AddAB conf: confirmation screen: growth loss of phage-infected E. coli expressing H. pylori AddAB; AID 488942; shares compounds with AddAB inh; 880 tested, 64% active; inhibition, % at 11.9 µM; E. coli V3065 expressing H. pylori AddAB, T4 phage, OD; T4 phage with gene 2 nonsense mutations;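 active means mean inhibition above a set limit taken from the earlier primary screen, cut at about 13% in these data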;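 further: higher means less bacterial growth since AddAB block lets phage replicate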
RecBCD counter: AddAB counter-screen: growth loss of RecBCD+ E. coli infected with mutant T4 phage; inhibition, % at 11.9 µM; 880 tested, 73% active; shares compounds with AddAB inh; AID 488955; E. coli V66 + mutant T4 phage, OD growth;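 active means mean inhibition above the mean of solvent-only control wells plus 3 SD, cut at about 4% in these data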;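 further: optical density read after an 18 h incubation at 37 °C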
Bact viability: reduces bacterial viability, AddAB inhibitor counter-screen; shares compounds with AddAB inh; absorbance (AddAB counterscreen); inhibition, % at 11.9 µM; 880 tested, 35% active; AID 488956; in the data active means inhibition above about 25%
RecBCD conf: growth loss of phage-infected V66 E. coli, RecBCD confirmation screen; shares compounds with phage Ecoli inh; E. coli V66 + T4 2- phage, growth OD; inhibition, % at 11.9 µM; 890 tested, 45% active; AID 651982;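 active means mean inhibition over triplicates exceeding the hit threshold derived in the original primary screen, cut at about 11% in these data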
Ecoli viability: counter-screen for RecBCD inhibitors: inhibitors of bacterial viability. shares compounds with phage Ecoli inh. E. coli viability, absorbance (OD) growth. inhibition, % at 11.9 µM. 890 tested, 29% active. AID 651983; in the data active means inhibition above about 20%;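 further: E. coli strain V66 grown with compound alone and no phage infection; 0% = bacteria with DMSO vehicle only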
AddAB phage OD: growth loss of phage-infected AddAB E. coli, RecBCD counter-screen. shares compounds with phage Ecoli inh. E. coli expressing H. pylori AddAB + T4 phage, OD growth; gene 2 mutant T4, recBCD-deleted host. inhibition, % at 11.9 µM. 890 tested, 45% active;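 active means mean inhibition above the solvent-only control wells' mean plus 3 SD, cut at about 22% in these data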;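 further: higher means less bacterial growth from phage killing when AddAB is blocked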
Starred values were filed as active, the others as inactive; · = not tested or not shown. The list is not random: actives were taken first. Their share in the collection is about 0.5%.

SMILES	E coli growth-1	phage Ecoli inh	AddAB inh	Tat export inh	E coli growth-2	RecBCD conf	Ecoli viability	AddAB phage OD	others
O=C(Nc1ccc([N+](=O)[O-])cc1)c1cccc(S(=O)(=O)Nc2cccnc2)c1	·	3	1	-7	-1	·	·	·
COc1ccccc1C=NNc1cc(C)nc(-n2nc(C)cc2C)n1	0.7	·	·	·	·	·	·	·
CCOc1ccc(CN2C(=O)c3ccccc3C2C(=O)NC(C)CC)cc1OC (stereo unspecified)	0.65	3	-1	4	0	·	·	·
C=CCNC(=S)N1CCC(C(=O)c2ccc(OC)cc2)CC1	0.7	2	3	6	-1	·	·	·
O=C(CSc1ccc(-c2ccccn2)nn1)Nc1ccc(F)c(F)c1	0.69	8	14*	17	14*	·	·	·	AddAB conf=7;RecBCD counter=9.7*;Bact viability=7
Cc1cc(C)c(S(=O)(=O)N/N=C/c2ccc([N+](=O)[O-])o2)c(C)c1	·	3	·	2	·	·	·	·
COC(=O)C1(F)C(=O)NC(=O)NC1OC (stereo unspecified)	·	23*	·	·	·	27*	16	47*
CN(C(=O)C1CCC1C(=O)O)c1nc(-c2ccc(Cl)s2)cs1 (stereo unspecified)	0.64	99*	6	9	1	-1	0	-2
COc1ccc(C(=O)Nc2ccc(S(=O)(=O)N3CCOCC3)cc2)cc1	0.65	12*	3	·	1	0	0	-2
Cn1c(-c2ccccc2)cc(=O)cc1-c1ccccc1	·	2	·	·	·	·	·	·
COc1ccccc1OCC(=O)N/N=C/C=C/c1ccc([N+](=O)[O-])o1	·	12*	83*	20	54*	18*	23*	99*	AddAB conf=101*;RecBCD counter=24*;Bact viability=94*
COc1nsnc1NS(=O)(=O)c1ccc(NC(=S)NC(=O)c2cccnc2)cc1	0.062*	47*	59*	30	54*	27*	23*	45*	AddAB conf=70*;RecBCD counter=31*;Bact viability=42*
Cc1ccc(N(C)C)cc1	·	2	·	·	·	·	·	·
CC(=O)NC(c1cc(F)c2cccnc2c1O)C1CC1 (stereo unspecified)	0.68	0	-4	16	-2	·	·	·
CCCCCCCCCCCCCCCC[n+]1ccc(/C=N/O)cc1	·	3	0	-12	0	·	·	·
COc1cccc(OCC(=O)NNC(=O)c2ccc3ccccc3c2O)c1	0.71	15*	·	-5	·	5	7	14
COc1ccccc1/C=C1\SC(=S)N(CCC(=O)NNC(=O)c2ccccc2O)C1=O	0.75	·	20*	0	18*	·	·	·	AddAB conf=15*;RecBCD counter=19*;Bact viability=14
CCC(=O)NC(c1ccc(C)cc1)c1cc([N+](=O)[O-])c2cccnc2c1O (stereo unspecified)	0.71	2	2	0	-1	·	·	·
CCCCNC(=O)O[C@H]1C[C@@H]2CCN3C(=O)CCC[C@H]([C@H]1CC)[C@H]23	·	3	15*	-10	2	·	·	·	AddAB conf=-2;RecBCD counter=1;Bact viability=-4
O=C1NC(=S)S/C1=C\C=C\c1ccc([N+](=O)[O-])o1	0.07*	96*	·	68*	·	99*	99*	99*
O=C(NCc1ccco1)c1ccc(Cn2cc([N+](=O)[O-])cn2)o1	0.69	4	0	-11	-1	·	·	·
Cc1ccc(NC(=S)NC(NC(=O)c2ccco2)C(Cl)(Cl)Cl)cc1 (stereo unspecified)	0.61	14*	12	2	11*	9	11	14
Cc1cc(=O)[nH]c(N=N/C(=N/Nc2ccc(O)cc2)c2ccccc2)n1	·	21*	6	-1	8	19*	17	79*
CCCCC1CNCCN1CCc1cc(C(F)(F)F)cc(C(F)(F)F)c1 (stereo unspecified)	0.66	·	·	·	·	·	·	·
CCOc1ccc(N(CC(=O)NN=Cc2ccccn2)S(=O)(=O)c2ccc(Cl)cc2)cc1	0.73	·	·	·	·	·	·	·
SMILES	E coli growth-1	phage Ecoli inh	AddAB inh	Tat export inh	E coli growth-2	RecBCD conf	Ecoli viability	AddAB phage OD	others
Nc1nc(=S)c2ncn([C@@H]3O[C@H](CO)[C@@H](O)[C@H]3O)c2[nH]1	·	72*	89*	-25	76*	57*	75*	81*	AddAB conf=91*;RecBCD counter=63*;Bact viability=73*
Brc1ccc(N/N=C(/N=Nc2nn[nH]n2)c2ccccc2)cc1	·	26*	30*	15	30*	21*	23*	28*	AddAB conf=22*;RecBCD counter=26*;Bact viability=25*
Cn1cc(S(=O)(=O)N2CCOCC2)cc1C(=O)Nc1ccc(Cl)cc1	0.72	2	1	-1	0	·	·	·
Oc1ccc(/C=N/N=C/c2ccc(O)c(O)c2)cc1O	·	0	34*	4	-3	·	·	·	AddAB conf=-1;RecBCD counter=0;Bact viability=-2
CSc1nnc2n(-c3ccc(C)cc3)c(=O)c3c4c(sc3n12)COC(C(C)C)C4 (stereo unspecified)	0.73	1	15*	0	8	·	·	·	AddAB conf=-6;RecBCD counter=-1;Bact viability=-5
c1ccc(-c2nnc(-c3ccccn3)nn2)nc1	0.67	1	4	1	5	·	·	·
O=C(Nc1ccc([N+](=O)[O-])cc1Cl)c1cccc([N+](=O)[O-])c1	·	0	·	·	·	·	·	·
COC(=O)c1ccc(CON=Cc2cccc([N+](=O)[O-])c2)cc1	0.67	·	·	·	·	·	·	·
CC(C)(C)C(=O)NC(=S)Nc1ccc(S(=O)(=O)Nc2nccs2)cc1	0.65	5	3	-2	-1	·	·	·
CC=C(C)C(=O)N1CC2(CC(c3cccc(NC(=O)COc4ccc(Cl)cc4)c3)=NO2)CC1C(N)=O (stereo unspecified)	0.69	·	·	·	·	·	·	·
O=C1c2ccccc2NC(c2ccc(-c3cccc([N+](=O)[O-])c3)o2)N1O (stereo unspecified)	0.63	22*	27*	-3	25*	9	14	12	AddAB conf=21*;RecBCD counter=20*;Bact viability=17
C[C@@H]1CN(c2c(F)c(F)c3c(=O)c(C(=O)O)cn(C4CC4)c3c2F)C[C@H](C)N1	0.067*	98*	·	68*	·	103*	105*	104*
Cc1ccccc1C(=O)NCC(C)NC(=O)c1ccccc1C (stereo unspecified)	0.69	100*	0	-4	2	-3	-1	1
NC(N)=NN=Cc1ccccc1Cl	0.7	·	·	·	·	·	·	·
CC1CC1C(=O)Nc1nc(-c2ccc(Cl)s2)cs1 (stereo unspecified)	0.71	10	3	3	1	·	·	·
O=C(NN=Cc1ccco1)C(=O)Nc1cccc(C(F)(F)F)c1	·	2	·	·	·	·	·	·
COc1ccc(CC(C)=NNC(=S)Nc2ccc(C(C)C)cc2)cc1	0.7	·	·	·	·	·	·	·
FC(F)Oc1ccc(NC(=S)NCc2nc3ccccc3[nH]2)cc1	0.54	17*	16*	-74	17*	21*	19	36*	AddAB conf=33*;RecBCD counter=19*;Bact viability=22
